Data reported in PubChem BioAssay.
Several values for one entry are separate records, joined by “and”; a condition that tells them apart may be missing. Identical values can stand only once. Results filed as inconclusive are left out. Where a structure was tested more than once in an assay, its records may differ in their call. Activity calls are given as the source filed them.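 How the source made its calls, unless noted: active means compounds whose cell count with miR-34 switched on is under 0.7 times the count with it off; inactive means the rest.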

Experiments:
[1] = liver-stage malaria parasite growth inhibition, primary screen, cell-based, HepG2, luciferase luminescence, HepG2 viability (AID 624349; in the data active means parasite load remaining mostly below about 12%, no sharp cut-off; inactive means mostly above about 10%;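 further: 100% = mean of DMSO negative control wells on the same plate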); conditions: P. berghei liver stage in HepG2, luciferase luminescence, concentration not given here; parasite load remaining: stronger effect = lower value; viability: measured here: HepG2 viability without parasites
[2] = target: 6-phosphogluconate dehydrogenase, decarboxylating (Homo sapiens) (UniProt P52209); test: 6PGD enzyme inhibitors, primary screen, biochemical, human, recombinant enzyme, NADPH absorbance (AID 1159550;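 active means at least 20% inhibition of 6-phosphogluconate dehydrogenase activity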); conditions: recombinant 6PGD, NADPH absorbance 341 nm; at 10 µM; stronger effect = higher value
Sequence of 6-phosphogluconate dehydrogenase, decarboxylating (Homo sapiens) (P52209 whole entry, looked up): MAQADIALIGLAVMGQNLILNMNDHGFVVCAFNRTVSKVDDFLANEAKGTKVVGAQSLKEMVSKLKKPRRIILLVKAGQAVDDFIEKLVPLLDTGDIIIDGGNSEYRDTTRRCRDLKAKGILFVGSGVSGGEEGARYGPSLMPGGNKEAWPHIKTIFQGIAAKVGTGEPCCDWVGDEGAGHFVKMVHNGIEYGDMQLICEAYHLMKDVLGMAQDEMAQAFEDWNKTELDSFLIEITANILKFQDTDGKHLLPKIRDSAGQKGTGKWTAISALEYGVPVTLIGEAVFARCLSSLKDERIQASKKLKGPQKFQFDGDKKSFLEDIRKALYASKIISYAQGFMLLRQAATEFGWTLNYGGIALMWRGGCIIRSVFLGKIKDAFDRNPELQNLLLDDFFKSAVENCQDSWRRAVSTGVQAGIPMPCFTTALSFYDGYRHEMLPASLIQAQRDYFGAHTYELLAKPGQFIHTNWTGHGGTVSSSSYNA

[3] = growth inhibition of DIPG glioma cells, dose response, cell-based, SU-DIPG-XIII, MIPE4.0, CellTiter-Glo, qHTS (AID 1347061; cut-off not given, nearly all actives have AC50 up to about 37 µM;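 further: cells exposed to compound for 48 hours before readout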); conditions: SU-DIPG-XIII viability, CellTiter-Glo ATP luminescence
[4] = growth inhibition of DIPG glioma cells, dose response, cell-based, JHH-DIPG-1, MIPE4.0, CellTiter-Glo, qHTS (AID 1347062; cut-off not given, nearly all actives have AC50 up to about 27 µM); conditions: JHH-DIPG-1 viability, CellTiter-Glo ATP luminescence
[5] = growth inhibition of DIPG glioma cells, dose response, cell-based, SU-DIPG-IV, MIPE4.0, CellTiter-Glo, qHTS (AID 1347063; cut-off not given, nearly all actives have AC50 up to about 30 µM;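 further: compound exposure lasted 48 hours before the viability readout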); conditions: SU-DIPG-IV viability, CellTiter-Glo ATP luminescence
[6] = sensitizers of A549 cells to miR-34 induction, primary screen, imaging, A549 dox-inducible miR-34, nuclei and caspase counts (AID 1347080); conditions: A549 miR-34 inducible, Hoechst nuclei count, 48 h
[7] = survival rescue of mitochondrial mutant cells in low glucose, primary screen, MELAS cybrids, Rieske KO mouse fibroblasts, CellTiter-Glo (AID 1508586;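 active means mean z-score across replicates of 1.96 or higher in either the MELAS or the Rieske mutant cell line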;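 further: z relative to plate mean and SD of compound and empty wells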)
[8] = target: NAD(+) hydrolase SARM1 (Homo sapiens) (UniProt Q6SZW1); test: SARM1 TIR NADase inhibitors, cell lysate, NAD-Glo luminescence (AID 1508614;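 active means compound whose remaining NAD level is above about 45 nM, limit read from the data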); conditions: SAM-TIR HEK293T lysate NADase, at 1 µM, stronger effect = higher value
Sequence of NAD(+) hydrolase SARM1 (Homo sapiens) (Q6SZW1 whole entry, looked up, the tested form may be a part): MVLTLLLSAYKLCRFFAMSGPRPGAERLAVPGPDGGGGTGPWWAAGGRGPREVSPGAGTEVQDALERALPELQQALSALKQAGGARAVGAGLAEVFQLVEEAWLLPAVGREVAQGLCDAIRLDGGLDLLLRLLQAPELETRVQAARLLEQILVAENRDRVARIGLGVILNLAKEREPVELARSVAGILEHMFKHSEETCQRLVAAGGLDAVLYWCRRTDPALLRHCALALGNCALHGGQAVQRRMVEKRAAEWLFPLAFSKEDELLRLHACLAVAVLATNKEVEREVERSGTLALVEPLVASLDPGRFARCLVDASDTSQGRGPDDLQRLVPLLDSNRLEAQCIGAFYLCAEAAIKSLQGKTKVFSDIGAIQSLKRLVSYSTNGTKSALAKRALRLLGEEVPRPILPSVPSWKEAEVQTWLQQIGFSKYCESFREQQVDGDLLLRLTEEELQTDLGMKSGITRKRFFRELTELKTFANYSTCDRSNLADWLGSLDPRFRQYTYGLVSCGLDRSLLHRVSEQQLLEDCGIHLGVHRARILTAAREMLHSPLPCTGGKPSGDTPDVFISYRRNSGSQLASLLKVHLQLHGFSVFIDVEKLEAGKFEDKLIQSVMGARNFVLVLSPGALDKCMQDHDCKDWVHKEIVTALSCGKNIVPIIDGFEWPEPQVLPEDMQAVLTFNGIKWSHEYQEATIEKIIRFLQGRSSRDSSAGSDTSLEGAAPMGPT

[9] = target: Mitogen-activated protein kinase 7 (Homo sapiens) (UniProt Q13164); test: ERK5 transactivation activators in reporter cells, primary screen, cell-based, HTS (AID 1508626;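 active means luciferase signal above three times the same-plate solvent-only control wells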;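 further: luciferase driven by Gal4-ERK5 fusion binding five Gal4 sites before minimal TATA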); conditions: HeLa Gal4-ERK5 transactivation, 18 h, at 5 µM, stronger effect = higher value
Sequence of Mitogen-activated protein kinase 7 (Homo sapiens) (Q13164 whole entry, looked up, the tested form may be a part): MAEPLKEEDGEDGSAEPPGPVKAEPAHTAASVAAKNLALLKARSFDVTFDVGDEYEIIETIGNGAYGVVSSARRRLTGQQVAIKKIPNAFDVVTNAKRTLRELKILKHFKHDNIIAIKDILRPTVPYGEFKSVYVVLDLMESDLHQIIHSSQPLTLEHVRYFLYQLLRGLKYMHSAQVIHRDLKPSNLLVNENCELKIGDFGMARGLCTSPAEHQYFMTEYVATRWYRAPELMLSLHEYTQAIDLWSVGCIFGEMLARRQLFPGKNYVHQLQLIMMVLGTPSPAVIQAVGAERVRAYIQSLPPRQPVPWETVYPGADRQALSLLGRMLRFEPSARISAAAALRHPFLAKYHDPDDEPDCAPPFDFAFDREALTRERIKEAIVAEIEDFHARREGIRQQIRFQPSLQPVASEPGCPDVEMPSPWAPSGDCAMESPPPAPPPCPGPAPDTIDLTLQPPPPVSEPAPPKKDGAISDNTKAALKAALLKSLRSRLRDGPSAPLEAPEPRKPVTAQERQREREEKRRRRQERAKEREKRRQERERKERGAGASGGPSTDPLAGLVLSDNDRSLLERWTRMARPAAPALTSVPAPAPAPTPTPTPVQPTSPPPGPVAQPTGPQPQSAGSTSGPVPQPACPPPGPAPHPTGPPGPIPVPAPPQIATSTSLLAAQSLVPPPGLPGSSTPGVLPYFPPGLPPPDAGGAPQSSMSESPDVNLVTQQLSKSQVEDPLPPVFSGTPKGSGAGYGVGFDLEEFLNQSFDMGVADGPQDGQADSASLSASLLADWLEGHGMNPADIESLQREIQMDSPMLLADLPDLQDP

[10] = viability rescue of complex I mutant cybrids, primary screen, cell-based, galactose medium, ATP luminescence (AID 1645843;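 active means z-score of at least 1.8 in each of two replicates, scored against plate mean and spread of sample wells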;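 further: positive z means more ATP and so rescue of galactose-driven cybrid death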); conditions: complex I mutant cybrid cells, 72 h, stronger effect = higher value
[11] = stronger effect = lower value, cell number ratio, induced over uninduced
[12] = measured here: relative caspase fold change +Dox/-Dox
[13] = measured here: total cells with miR-34 induction, stronger effect = lower value
[14] = measured here: total cells without miR-34 induction
[15] = MELAS cybrid survival, CellTiter-Glo 48 h, stronger effect = higher value
[16] = Rieske KO mouse fibroblast survival, CellTiter-Glo 72 h

Compound | parasite load remaining [1] | viability [1] | inhibition [2] | outcome [3] | outcome [4] | outcome [5] | fold change [6, 11] | fold change [6, 12] | cell count [6, 13] | cell count [6, 14] | z-score [7, 15] | z-score [7, 16] | remaining NAD [8] | luciferase signal [9] | z-score [10] | AC50 [3]
CCC[C@@H]1C[C@@H](C(=O)N[C@@H]([C@H]2O[C@H](SC)[C@H](O)[C@@H](O)[C@H]2O)[C@@H](C)O)N(C)C1 | 63.5% (inactive) | 128% | -15.1% (inactive) | inactive | inactive | inactive | 0.837 (inactive) | 1.35 | 8810 | 10500 | 0.52 (inactive) and 0.4 (inactive) | -0.069 and -0.671 | 10 nM (inactive) | 64 AU (inactive) | -0.14 (inactive) | –
COc1ccc([C@@H]2CC(=O)c3c(O)cc(O[C@@H]4O[C@H](CO[C@@H]5O[C@@H](C)[C@H](O)[C@@H](O)[C@H]5O)[C@@H](O)[C@H](O)[C@H]4O)cc3O2)cc1O | 169% (inactive) | 116% | 1.33% (inactive) | – | – | inactive | 0.851 (inactive) | 2.5 | 8600 | 10100 | -0.52 (inactive) | -0.165 | – | 88 AU (inactive) | – | 14.8 µM (active)
CCCn1c(=O)c2[nH]c(C3CCCC3)nc2n(CCC)c1=O | – | – | 11.4% (inactive) | – | – | – | 1.02 (inactive) and 0.942 (inactive) | 1.07 and 0.717 | 7850 and 7600 | 7700 and 8070 | – | – | – | – | 1.02 (inactive) and 0.16 (inactive) | –
CCC(=O)NCC[C@@H]1CCc2ccc3c(c21)CCO3 | 159% (inactive) and -0.665% (active) | 88.5% and 95.2% | 11.8% (inactive) | inactive | inactive | inactive | 0.882 (inactive) | 7.18 | 11800 | 13400 | – | – | 10 nM (inactive) | 72 AU (inactive) | – | –
O=C1c2c(O)cccc2[C@H]([C@@H]2O[C@H](CO)[C@@H](O)[C@H](O)[C@H]2O)c2cc(CO)cc(O)c21 | – | – | -1.53% (inactive) | inactive | inactive | – | – | – | – | – | – | – | 10 nM (inactive) | 44 AU (inactive) | – | –
COc1cc2c(c(OC)c1OC)-c1ccc(OC)c(=O)cc1C(NC(C)=O)CC2 (configuration not stated) | – | – | -26.1% (inactive) | – | – | – | 0.969 (inactive) | 1.26 | 1510 | 1550 | – | – | – | – | -0.44 (inactive) | –
C=C1C(=O)O[C@H]2[C@H]1CC/C(C)=C/CC[C@@]1(C)O[C@@H]21 | – | – | 4.61% (inactive) | – | – | – | 0.99 (inactive) | 0.618 | 8550 | 8630 | – | – | – | – | 1.27 (inactive) | –
